High-throughput results from PubChem BioAssay.
POLB inh: qHTS Assay for Inhibitors of DNA Polymerase Beta; P06746; Pol beta primer extension/strand displacement, fluorescence kinetic; Potency, µM (highest dose often 114 µM), without a hit: top-dose activity change, negative = inhibition, hits mostly inhibitors; 340,000 tested, 1.3% active; AID 485314, 2010; also: % is scaled to controls: 0 for no effect and ±100 for the full control effect
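Pol beta (10 nM) was preincubated with compound for 15 min at room temperature. The reaction was then started with 50 nM substrate and read immediately and after a further 10 min at room temperature.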
L3MBTL1 block: qHTS Assay for the Inhibitors of L3MBTL1 | Lethal(3)malignant brain tumor-like protein 1 (Homo sapiens), Q9Y468 | AlphaScreen L3MBTL1–H3K9me1 peptide binding | Potency, µM (highest dose often 57.1 µM), for the others: at the top dose activity, negative = inhibition, hits mostly inhibitors | 230,000 tested, 0.66% active | AID 485360, 2010; also: % is scaled to controls: 0 for no effect and ±100 for the full control effect; nearly all actives have a fitted effect of over 60% in size
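First, the protein-peptide complex forms for 30 min at room temperature (L3MBTL1 50 nM, biotinylated H3K9me1 peptide 75 nM). Next, compounds are pin-transferred and incubated 30 min. Finally, AlphaScreen beads are added and read after 30 min.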
Pol kappa inh-1: qHTS for Inhibitors of Polymerase Kappa; DNA polymerase kappa (Homo sapiens), Q9UBT6; purified Pol kappa, fluorescent DNA synthesis assay, 10 min; Potency, µM (titrated, usually from 107 µM), for the others: top-dose activity, negative = inhibition, usual class: inhibitors; 400,000 tested, 0.53% active; also: % is scaled to controls: 0 for no effect and ±100 for the full control effect
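Here, compound and 10 nM enzyme are combined for 15 min at room temperature; adding 50 nM substrate (final) starts DNA synthesis, tracked by fluorescence at 0 and 10 min against buffer-only wells.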
POLI inh: qHTS for Inhibitors of Polymerase Iota; DNA polymerase iota (Homo sapiens), Q9UNA4; Pol iota fluorescent replication assay, 10 min; Potency, µM (top dose mostly 115 µM), without a hit: top-dose activity, negative = inhibition, hits mostly inhibitors; 390,000 tested, 1% active
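Fluorescent replication assay read twice, at 0 min and 10 min after adding 50 nM (final) substrate. Enzyme (10 nM) and compounds were first incubated 15 min at room temperature; enzyme-free buffer wells were negative controls.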
WRN helicase inh: qHTS for Inhibitors of WRN Helicase. 360,000 tested, 0.46% active. WRN helicase unwinding, fluorescent forked duplex, kinetic. Bifunctional 3'-5' exonuclease/ATP-dependent helicase WRN (Homo sapiens), Q14191. Potency, µM (highest dose often 114 µM), for the others: at the highest dose activity change, negative = inhibition, most hits filed as inhibitors; also: % is scaled to controls: 0 for no effect and ±100 for the full control effect; nearly all actives have a fitted effect of over 55% in size
Target sequence (Q14191 whole entry, looked up): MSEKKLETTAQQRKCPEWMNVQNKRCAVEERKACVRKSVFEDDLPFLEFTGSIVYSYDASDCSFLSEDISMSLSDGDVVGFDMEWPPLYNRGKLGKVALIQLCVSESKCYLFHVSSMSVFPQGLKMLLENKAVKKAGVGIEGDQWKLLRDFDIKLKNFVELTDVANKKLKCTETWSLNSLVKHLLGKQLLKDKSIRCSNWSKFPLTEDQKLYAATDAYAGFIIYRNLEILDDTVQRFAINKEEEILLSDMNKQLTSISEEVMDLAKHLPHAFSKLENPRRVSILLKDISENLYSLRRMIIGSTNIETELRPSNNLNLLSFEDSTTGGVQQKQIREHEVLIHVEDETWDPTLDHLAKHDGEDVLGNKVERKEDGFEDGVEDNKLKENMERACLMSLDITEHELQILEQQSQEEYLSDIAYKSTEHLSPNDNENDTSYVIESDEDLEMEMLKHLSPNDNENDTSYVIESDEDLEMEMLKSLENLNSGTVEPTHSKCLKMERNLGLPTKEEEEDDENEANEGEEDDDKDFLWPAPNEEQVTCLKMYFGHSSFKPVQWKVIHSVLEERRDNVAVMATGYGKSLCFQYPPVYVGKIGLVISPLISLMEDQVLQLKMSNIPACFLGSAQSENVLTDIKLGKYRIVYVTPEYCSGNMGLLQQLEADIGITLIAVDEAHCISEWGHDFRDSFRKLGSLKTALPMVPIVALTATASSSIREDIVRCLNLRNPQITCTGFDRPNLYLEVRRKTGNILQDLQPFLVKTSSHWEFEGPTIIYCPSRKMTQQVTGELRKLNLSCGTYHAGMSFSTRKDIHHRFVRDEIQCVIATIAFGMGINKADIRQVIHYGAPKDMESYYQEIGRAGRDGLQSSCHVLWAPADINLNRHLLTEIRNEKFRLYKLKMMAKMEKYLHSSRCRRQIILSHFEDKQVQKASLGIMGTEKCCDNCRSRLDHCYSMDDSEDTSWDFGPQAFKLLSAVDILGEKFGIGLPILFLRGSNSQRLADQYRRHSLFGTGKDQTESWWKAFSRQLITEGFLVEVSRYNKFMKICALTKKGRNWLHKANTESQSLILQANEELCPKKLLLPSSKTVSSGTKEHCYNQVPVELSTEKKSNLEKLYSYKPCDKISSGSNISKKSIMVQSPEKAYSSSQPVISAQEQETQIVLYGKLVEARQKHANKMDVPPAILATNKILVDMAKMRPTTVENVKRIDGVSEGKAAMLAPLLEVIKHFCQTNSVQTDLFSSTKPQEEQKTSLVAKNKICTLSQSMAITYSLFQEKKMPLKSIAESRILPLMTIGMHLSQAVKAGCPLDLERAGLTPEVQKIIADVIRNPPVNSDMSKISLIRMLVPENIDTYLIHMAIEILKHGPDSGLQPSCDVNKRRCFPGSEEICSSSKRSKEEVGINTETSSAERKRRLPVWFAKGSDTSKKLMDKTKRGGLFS
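Kinetic red-fluorescence monitoring (525/598 nm) tracks WRN helicase activity after 100 nM fluorophore-quencher forked duplex and 2 mM ATP are added to 20 nM enzyme pretreated 15 min at room temperature with compound.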
Pol eta inh-1: qHTS for Inhibitors of Polymerase Eta | DNA polymerase eta (Homo sapiens), Q9Y253 | 390,000 tested, 1.2% active | Potency, µM (top dose mostly 114 µM), inactives show top-dose activity change, negative = inhibition, hits mostly inhibitors | recombinant Pol eta, fluorescent DNA replication assay; also: % is scaled to controls: 0 for no effect and ±100 for the full control effect
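Pol eta at 10 nM preincubated with compounds 15 min at room temperature; reaction started with fluorescent substrate (50 nM final) and read kinetically at 0 and 10 min.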
Pol kappa inh-2: qHTS for Inhibitors of Polymerase Kappa: Confirmatory Assay for Cherry-picked Compounds; shares compounds with Pol eta inh-1; purified Pol-kappa, fluorescent strand-displacement substrate; Potency, µM, actives largely listed as inhibitors; 920 tested, 76% active; AID 720501, 2013
Pol eta inh-2: qHTS for Inhibitors of Polymerase Eta: Confirmatory Assay for Cherry-picked Compounds. shares compounds with Pol eta inh-1. Pol eta primer extension, TAMRA/BHQ fluorescence, 10 min. Potency, µM, usual class: inhibitors. 2,600 tested, 64% active
* hit, by the source's call; ? = inconclusive; nt = no result given; [ ] = another dose, or the depositor's remark. Hits are enriched below; roughly 2.5% of the tested compounds scored in any of these assays. Calls follow the shape of the dose curve; as a rule, active = well fitted curve in the direction sought with a large enough effect; inconclusive = small, poorly fitted or top-dose-only effect, or another doubt; inactive = no such curve, though single readings can be large; an effect the other way counts as inactive or inconclusive. Potency is read from the fitted curve at half-maximal effect.

SMILES | POLB inh | L3MBTL1 block | Pol kappa inh-1 | POLI inh | WRN helicase inh | Pol eta inh-1 | Pol eta inh-2 | others
O=[N+]([O-])c1ccc2c(c1)N([O-])C1(CCCCC1)[N+]2=O | -2% | -3% | ? | 11µM* | ? | 22µM* | 85*
Nc1nc2ccccc2n1CCOc1ccc(Br)cc1 | 18% | nt | 6% | 28% | -5% | -6% | nt
COc1ccc(C(=O)NCC(=O)OCc2ccc(Br)cc2)cc1 | 21% | 11% | 3% | -22% | 3% | -6% | nt
OCC[C@@H]1NCc2cc(CO)cc(-c3ccccc3)c21 | nt | nt | 0% | 12% | -4% | -22% | nt
O=C(CCc1nnc2ccc(NCc3ccco3)nn12)Nc1ccccn1 | ? | nt | 5% | 20% | -3%[11.6 µM] | 28µM* | ?
C=C1C(=O)OC2C1CCC(C)C1C=CC(=O)C12C (stereo not given) | nt | nt | -39% | 45µM* | -19% | 14µM* | ?
Nc1ccccc1SC(CC(=O)c1ccccc1)c1ccc([N+](=O)[O-])cc1 (stereo not given) | nt | nt | nt | nt | -27% | -6% | nt
Nc1ncncc1-c1ccc2ccccc2c1 | 25% | nt | 2% | 25% | 10% | 4% | nt
CC1CN(C(=O)c2cccc(Oc3ccccc3)c2)CC(C)O1 (stereo not given) | -27% | nt | 3% | 33% | 4% | 10% | nt
COc1c(Cl)cc(Cl)cc1C(=O)Nc1ccc(NC(=O)c2cccs2)cc1 | 17% | -1% | -1% | 17% | -5%[57.1 µM] | -1% | nt
CC(OC(=O)c1nsc(Cl)c1Cl)C(=O)NCc1ccc2c(c1)OCO2 (stereo not given) | 18% | 1% | -3% | 14% | -1% | -9% | nt
O=C(O)C1Cc2[nH]cnc2C(c2cccc([N+](=O)[O-])c2)N1 (stereo not given) | 3% | -4% | 11% | 19% | -16% | -5% | nt
CCc1ccc(NC(=O)Cn2nnc(C(=O)NCCc3ccccc3)c2N)cc1 | -1% | nt | -11% | -11% | nt | -19% | nt
O=c1cc(COc2ccccc2Cl)nc2scc(-c3ccccc3)n12 | -21% | nt | ? | ? | nt | ? | nt
COc1ccccc1NC(=S)NN=C(C)c1ccccn1 | nt | nt | -15% | 9% | -6% | -7% | nt
Cc1ccc(N2NC(=O)/C(=C/c3ccc(-c4ccc(Cl)c(C(=O)O)c4)o3)C2=O)cc1C | -2% | -25% | -44% | ? | -19%[11.6 µM] | ? | nt | Pol kappa inh-2=?
CC(=O)NS(=O)(=O)c1ccc(NC(=O)/C=C/c2ccc(C)o2)cc1 | -16% | ? | ? | ? | -18%[11.6 µM] | 22µM* | 43*
CSc1nc2c(c(=O)[nH]1)C(c1cccs1)C1=C(CCCC1=O)N2 (stereo not given) | 28µM* | ? | ? | ? | -35% | 16µM* | ?
COc1cccc(NC(=O)Cn2cc(S(=O)(=O)N3CCCC3)c(S(=O)(=O)N3CCCC3)c2)c1 | ? | nt | -33% | ? | nt | 89µM* | ? | Pol kappa inh-2=38*
